a7 integrin act: integrin-mediated muscular dystrophy alleviation activation. alpha7betagal myoblasts, beta-gal FDG fluorescence, 48 h. Potency, µM (top dose mostly 38.3 µM), hits mostly activators. 350,000 tested, 0.064% active. AID 624291; also: nearly all actives have a fitted effect of over 60% in size
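Alpha7betagal+/- myoblasts (passage 13) were plated 16-24 hr, then exposed to compounds (1:260 dilution of DMSO stock) for 48 hours at 37C. After MPER lysis, β-galactosidase reporter activity was read as FDG fluorescence (ex 480/em 540) after 30 minutes.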
Giardia killer: kills Giardia lamblia; Giardia lamblia trophozoite viability; activity change, % at 7.66 µM, hits read low; 340,000 tested, 0.15% active; AID 540267; in the data active = activity change below about -80%; inconclusive = between about -30% and that limit;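 also: parasites exposed to compound for two days anaerobically before the ATP read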
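Anaerobic 48 hrs incubation at 37 deg C of 100 trophozoites/well with test compounds; ATPLite 1-Step luminescence, 15-30 min RT, reports cellular ATP as viability.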
Gal4-VP16 FLuc: Gal4-VP16 reporter inhibition counter-screen. 310,000 tested, 3.5% active. Drosophila S2 Gal4-VP16 UAS-luciferase, luminescence, 20 h. Potency, µM (doses to about 53.6 µM), most hits filed as inhibitors;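 also: Gal4-VP16 expression switched on by copper sulfate through the metallothionein promoter; nearly all actives have a fitted effect of over 50% in size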
ERG Ets-DNA blk: ERG Ets/DNA interaction inhibition; P11308; fluorescence polarization, His-ERG Ets domain / labelled DNA; Potency, µM (doses to about 76.9 µM), usual class: inhibitors; 370,000 tested, 0.028% active; active = well fitted inhibition curve with a large enough effect in the polarisation, with a control signal flat; inconclusive = small, poorly fitted or top-dose-only effect, or effect the other way, or a change in a side signal; inactive = no such curve, though single readings can be large or run the other way; the % refers to the polarisation;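 also: polarization taken with two DNA probes labelled with fluorescein and Texas red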
Target sequence (P11308 whole entry, looked up, the tested form may be a part): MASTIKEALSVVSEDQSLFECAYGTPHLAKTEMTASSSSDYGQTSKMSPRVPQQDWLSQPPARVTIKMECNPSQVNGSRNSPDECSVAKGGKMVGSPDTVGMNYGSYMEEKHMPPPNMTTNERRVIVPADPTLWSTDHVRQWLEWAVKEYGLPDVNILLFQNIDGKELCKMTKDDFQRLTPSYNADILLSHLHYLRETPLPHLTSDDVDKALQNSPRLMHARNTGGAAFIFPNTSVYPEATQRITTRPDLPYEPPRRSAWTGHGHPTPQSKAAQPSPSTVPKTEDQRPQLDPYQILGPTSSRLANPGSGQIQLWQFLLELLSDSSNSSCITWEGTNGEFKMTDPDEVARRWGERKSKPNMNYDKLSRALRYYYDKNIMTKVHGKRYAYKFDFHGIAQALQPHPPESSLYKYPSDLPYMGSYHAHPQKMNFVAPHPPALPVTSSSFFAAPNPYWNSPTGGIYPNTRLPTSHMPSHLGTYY
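His-tagged ERG Ets domain (1 uM in the protein solution; 300mM KCl, 50mM Tris-HCl, 1mM EDTA, 1mM DTT, pH 7.5) received compound, then a probe mix of 5 nM fluorescein-DNA and 100nM Texas-615-DNA. Fluorescence polarization was read for both dyes.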
RORgamma inh: blocks mouse ROR gamma transcriptional activity; Drosophila S2 Gal4-RORgamma UAS-luciferase reporter, 20 h; Potency, µM (series often up to 53.6 µM), most hits filed as inhibitors; 310,000 tested, 5.4% active; also: nearly all actives have a fitted effect of over 60% in size
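Schneider cells (Drosophila), stable Gal4 DBD–ROR gamma + UAS-luc; 1 hr cmpd preincubation; Cu2+ induction 700 uM final; 20 hr ambient; luminescence.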
Of the large screens only hits and unclear results are named; the others gave an inactive call. Many of the other results were omitted from the sample, so hits are more common in it than they were. Unless noted, calls follow the shape of the dose curve; as a rule, active = well fitted curve in the direction sought with a large enough effect; inconclusive = small, poorly fitted or top-dose-only effect, or another doubt; inactive = no such curve, though single readings can be large; an effect the other way counts as inactive or inconclusive.

Cc1ccccc1NC(=S)N1CCCC1	none
Cc1cc(C)c2nc(NC(=O)c3ccco3)sc2c1	Gal4-VP16 FLuc 10µM, RORgamma inh 4.5µM
CN(C)c1ccc(-c2cncnc2Nc2ccc(F)cc2)cc1	Gal4-VP16 FLuc inconclusive (no result: a7 integrin act, Giardia killer, ERG Ets-DNA blk)
C=CCn1c(C(CCCC)CC(O)COCC(C)C)n[nH]c1=S (stereo not drawn)	Gal4-VP16 FLuc inconclusive, RORgamma inh 10µM
CC(C)(C)N1CC23C=CC(C[C@@H]2C1=O)O3 (stereo partly drawn)	none (no result: Gal4-VP16 FLuc, RORgamma inh)
Cc1cccc2cc(C#N)c(NCCNC(=S)NCCCN3CCOCC3)nc12	RORgamma inh 4µM (no result: ERG Ets-DNA blk)
Cc1ccc2[nH]c(-c3ccc(F)cc3F)cc(=O)c2c1	Gal4-VP16 FLuc inconclusive (no result: a7 integrin act, Giardia killer, ERG Ets-DNA blk)
Cc1cccc(-n2c(-c3ccc(Br)o3)n[nH]c2=S)c1	none (no result: Gal4-VP16 FLuc, RORgamma inh)
CCCCN(C)S(=O)(=O)c1ccc(C(=O)Nc2nnc(C3=COCCO3)o2)cc1	Gal4-VP16 FLuc 1.78µM, RORgamma inh 0.708µM
O=c1c2cc(Cl)ccc2nc(-c2ccccc2)n1O	RORgamma inh 6.3µM
CCc1nnc(NC(=O)CSc2ncc(-c3ccccc3)n2CC)s1	Gal4-VP16 FLuc inconclusive, RORgamma inh 11µM
c1ccc(-n2ncc3c(N4CCCCC4)ncnc32)cc1	Giardia killer inconclusive, Gal4-VP16 FLuc 5.6µM, RORgamma inh 5µM
COc1cccc(N2CCN(Cc3cc(=O)oc4cc(C)ccc34)CC2)c1	none (no result: a7 integrin act, Giardia killer, Gal4-VP16 FLuc, RORgamma inh)
Cc1ccc2c(C(=O)CNc3nncs3)c(C)[nH]c2c1	RORgamma inh inconclusive
CNC(=S)N/N=C/c1ccc(-c2ccc(Cl)c([N+](=O)[O-])c2)o1	Gal4-VP16 FLuc 3.5µM, RORgamma inh 4.5µM
CCC1CCCCN1C(=O)C1CC(c2cc(Cl)c(OC)cc2OC)=NO1 (stereo not drawn)	none (no result: ERG Ets-DNA blk)
Cc1ccccc1C(=O)N/N=C/c1ccccn1	Gal4-VP16 FLuc inconclusive, RORgamma inh 10µM
CC(C)NC(=O)c1cccc2c1-c1ccccc1C2=O	none
C(=N\Nc1nc2ccccc2[nH]1)/c1c[nH]c2ccccc12	Gal4-VP16 FLuc 10µM, RORgamma inh 3.5µM
CNC(=S)NCCc1ccccc1	none
COc1ccc(OC)c(Nc2nc(-c3sc(NC(=O)CC(C)C)nc3C)cs2)c1	none
COc1ccc(CNC(=S)Nc2ccccc2C)cc1	Gal4-VP16 FLuc 10µM, RORgamma inh 18µM
O=S(=O)(CCN1CCOCC1)c1ccc(Oc2ccc(S(=O)(=O)CCN3CCOCC3)cc2)cc1	Gal4-VP16 FLuc 7.94µM, RORgamma inh inconclusive
CCOc1ccc(Nc2nc(N)c3ccccc3n2)cc1	Giardia killer inconclusive, Gal4-VP16 FLuc inconclusive, RORgamma inh 7.1µM
CC1=C(C(=O)c2ccccc2)C(c2cn(-c3ccccc3)nc2-c2ccc(Cl)cc2)NC(=S)N1 (stereo not drawn)	Gal4-VP16 FLuc 3.5µM, RORgamma inh 5.6µM
CCC(Sc1nc2ccccc2s1)C(=O)Nc1nnc(C)s1 (stereo not drawn)	a7 integrin act inconclusive, RORgamma inh inconclusive
N#CC(C#N)=C1NC2(CCCC2)Cc2ccccc21	none
Cc1nn(-c2ccccc2)c(Cl)c1C(=O)Nc1nnc(C2CCCCC2)s1	Gal4-VP16 FLuc inconclusive, RORgamma inh 13µM
CCC1=NN(C(=O)c2ccccc2Br)C(O)(c2ccc(Br)cc2)C1 (stereo not drawn)	Gal4-VP16 FLuc inconclusive, RORgamma inh 8.9µM
Cn1cccc1CNC(=S)Nc1ccccc1F	RORgamma inh 13µM
Cc1cccc(C)c1OCC(=O)N(Cc1ccc(N(C)C)cc1)C1CCS(=O)(=O)C1 (stereo not drawn)	none
CC(/C=C/c1ccccc1F)=N\NC(=O)c1ccccc1	Gal4-VP16 FLuc 7.08µM, RORgamma inh 3.16µM
COCCNC(=O)CSc1nc(N)c(NC(=O)c2ccccc2F)c(=O)[nH]1	none
Cc1cccc(NC(=S)NNC(=O)c2ccco2)c1	none
CCN(CC)CCn1c(NCc2ccco2)nc2ccccc21	none
Cc1ccccc1C(=O)NC(=S)N(CCO)Cc1ccccc1	Gal4-VP16 FLuc 2.82µM, RORgamma inh 2µM
CCOc1cccc(C(=O)NC(=S)Nc2ccc(Cl)cc2C(=O)O)c1	Gal4-VP16 FLuc 3.55µM, RORgamma inh 7.08µM
Cc1cc(C)c(NC(=O)CN2C(=O)NC3(CCCCC3)C2=O)c(C)c1	none

Assay outcomes deposited in PubChem BioAssay by National Center for Advancing Translational Sciences (NCATS).
